Data as given in PubChem BioAssay (NCI).
This is part of a sample that, as a whole, favours compounds with a hit. Of some 83,000 tested, about 20% had one in any assay.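 A percent growth of 40 corresponds to 60% growth inhibition; 0 means no net growth; -100 means all cells died. Active threshold: below 10.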 Values without a mark were called inactive. Calls of active or inactive are those of the source.

Experiments:
Test in all cases: NCI-60 one-dose screen, 48 h (100 = growth as untreated, 0 = no growth, -100 = all killed)
Conditions in all cases: 10 µM unless noted
[1] = tested on: BT-549 breast
[2] = tested on: MDA-MB-435 melanoma
[3] = tested on: SW-620 colon
[4] = tested on: MCF7 breast
[5] = tested on: HCT-116 colon
[6] = tested on: HCC-2998 colon
[7] = tested on: KM12 colon
[8] = tested on: T-47D breast

| Structure (SMILES) | growth [1] | growth [2] | growth [3] | growth [4] | growth [5] | growth [6] | growth [7] | growth [8] |
| --- | --- | --- | --- | --- | --- | --- | --- | --- |
| Cc1cnc(Nc2ccc(OCCN3CCCC3)cc2)nc1NCc1ccco1 | 78.2% | 84.1% | 67.5% | 50.8% | 40.5% | 87% | 22.7% |  |
| Cc1cc2c(F)c(Oc3ncnc(Nc4ccc(N5C[C@@H](C)N[C@@H](C)C5)cc4)c3C#N)cc(F)c2[nH]1 |  | 19.9% | 3.6% (active) | 12.3% |  | 84.1% | 11.9% | -1.93% (active) |
| O=C(O)c1ccc(CO)o1 |  | 109% | 104% | 84.1% | 103% | 111% | 106% | 105% |
| O=c1[nH]nc(-c2ccc(Cl)cc2)cc1Cc1ccccc1 |  | 106% | 105% | 92.2% | 93% | 113% | 102% | 84.1% |
| N#Cc1c(Oc2ccc([N+](=O)[O-])cc2)nc2sc3cc(Cl)ccc3n2c1=N |  | 111% | 93.1% | 61.8% | 105% | 117% | 47.7% | 60.2% |
| Clc1ccc(-c2cn(-c3ccccc3)c(-c3ccccc3)n2)cc1 | 62.9% | 87.7% | 66.7% | 9.74% (active) | 27.2% | 97.6% | 53.6% |  |
| CNC=O | 168% | 96.9% | 93.5% | 99.3% | 95.8% | 174% | 95.5% |  |
| CCCCn1c(=O)[nH]c(N)c(C(c2ccc(F)cc2)c2c(N)[nH]c(=O)n(CCCC)c2=O)c1=O |  | 64.7% | 91.1% | 46.8% |  | 72.9% | 61.3% | 39.6% |
| CCC(O)(C(c1ccccc1)c1ccccn1)C(c1ccccc1)c1ccccn1 (stereo not given) |  | 117% | 120% | 101% | 99.4% |  | 106% | 92.3% |
| Cc1ccc(S(=O)(=O)NN/C(N)=N\S(=O)(=O)c2cc(C)c(Cl)cc2SCc2ccccc2)cc1 |  | 96.4% | 96.6% | 99.8% | 94.6% | 107% | 97.3% | 87.9% |
| Clc1ccc2c(NCCCN3CCN(c4nc(N5CCOCC5)nc5ccccc45)CC3)ccnc2c1 | 59.3% | -86.5% (active) | -20.3% (active) | -3.49% (active) | -0.752% (active) | -57.5% (active) | 25% |  |
| Cc1nc(Nc2ccc(NC(=S)Nc3ccccc3)cc2)nc2nc(Nc3cccc(Cl)c3)[nH]c(=O)c12 |  | 108% | 98.3% | 89.8% |  | 114% | 106% | 89.1% |
| NS(=O)(=O)c1cnccc1-n1ccc(=O)c(S(N)(=O)=O)c1 |  | 91.7% | 97% | 88.8% | 92.5% | 104% | 93.3% | 84.5% |
| COc1ccc(/C=C2\COc3ccc(O)cc3C2=O)c(OC)c1 | 57.8% | -30% (active) | 54.9% | 54.7% | 61.9% | 89.2% | 24.8% |  |
| O=C(/C=C/c1ccccc1)c1ccc2ccccc2c1 |  | 103% |  | 49.9% | -5.91% (active) |  | 93.2% | 47.4% |
| Fc1ccc(Nc2nc(Nc3ccc(-c4nc5ccccc5[nH]4)cc3)c3cn[nH]c3n2)cc1 |  | 90.3% | 10.9% | 4.38% (active) |  | 82.9% | 54.4% | 12.1% |
| Nc1ccc2c(S(=O)(=O)O)ccc(S(=O)(=O)O)c2c1 |  | 107% | 106% | 93.1% | 93.9% | 98.7% | 110% | 82.5% |
| Cc1cn(C2CCCCC2)c(=O)[nH]c1=O | 102% | 108% | 109% | 108% | 107% | 112% | 117% |  |

| Structure (SMILES) | growth [1] | growth [2] | growth [3] | growth [4] | growth [5] | growth [6] | growth [7] | growth [8] |
| --- | --- | --- | --- | --- | --- | --- | --- | --- |
| Cc1nc(Nc2ccc(NC(=S)Nc3ccccc3)cc2)nc2nc(SCc3ccccc3)[nH]c(=O)c12 |  | 109% | 108% | 87.3% |  | 111% | 107% | 88.5% |
| CSc1nc2sc3cc(Cl)ccc3n2c(=N)c1C#N |  | 96.9% | 71.7% | 49% | 92.9% | 86.8% | 19.8% | 70% |
| C#C[C@]1(O)CC[C@H]2[C@@H]3CC=C4c5sc(N=C(N)N)nc5CC[C@]4(C)[C@H]3CC[C@@]21C |  | -55.9% (active) | -47.1% (active) | 0.374% (active) |  | -15.9% (active) | -28.6% (active) | 1.23% (active) |
| Cc1c(C(=O)O[C@H]2[C@@H]3[C@H](C)CC[C@H]3[C@]3(C)O[C@@]2(C2CCCCC2)C[C@H]3OC(=O)CO)ccc2ccccc12 | 33.4% | 39% | 18.7% | 3.27% (active) | 3.42% (active) | 5.5% (active) | 27.9% |  |
| O=C(C[C@@]1(O)C(=O)Nc2c(Cl)ccc(Cl)c21)c1ccc(C2CC2)cc1 |  | -48% (active) | 19.4% | 16.5% |  | 9.4% (active) | 24.7% | 40.5% |
| Cc1cc(C(c2ccccc2)c2ccccc2)ccc1NS(=O)(=O)c1ccccc1 |  | 114% | 101% | 88.3% | 82.1% | 104% | 97.7% | 85.6% |
| CO/C(=C1/NC(=O)C(Cc2ccc(O)c(Br)c2)N(C)C(=O)C(C)NC(=O)CCC/C=C(\C)CCC(C)OC1=O)c1ccccc1 (stereo not given) |  | 3.86% (active) | 18.2% | -17.5% (active) | 8.19% (active) | -36.6% (active) | 26.9% | -0.228% (active) |
| O=C(c1ccccc1)c1ccc(Cl)c([N+](=O)[O-])c1 | 106% | 89.5% | 16.8% | 91.3% | 45.2% | 88.4% | 106% |  |
| CCCCCCN(CCCCCC)CC(O)c1cccc2ccc(Cl)cc12 (stereo not given) | 99.2% | 69.9% | 35.7% | 56.5% | 16.7% | 13.1% | 44.5% |  |
| CSc1ccc(Cl)c(C(=O)Nc2sccc2C(N)=O)c1 |  | 110% | 96.5% | 64.8% |  | 102% | 99.8% | 44.1% |
| O=C(CCCCCCCn1cc(-c2cccnc2)nn1)Nc1ccccc1-c1ccccc1 |  | 22.5% | 20.6% | 38.5% | 0.699% (active) | 38.1% | 29.4% | 28% |
| C[C@H]1[C@H](C)CC[C@]2(C(=O)N3CCN(C)CC3)CC[C@]3(C)C(=CC[C@@H]4[C@@]5(C)C/C(=C/c6cccnc6)C(=O)C(C)(C)[C@@H]5CC[C@]43C)[C@H]12 | -81.2% (active) | -65.1% (active) | -49.9% (active) | -73.8% (active) | -88.2% (active) | -92.3% (active) | -89.3% (active) |  |
| O=C1N(c2ccccc2)C(=S)N[C@]12[C@H](c1ccccc1)C1CCCN1[C@]21C(=O)NC2C=CC(Cl)=C[C@H]21 (stereo not given in full) | 90.2% | 112% | 101% | 99.1% | 78.1% | 103% | 100% |  |
| COC1=CC(c2ccc[nH]2)=N/C1=C\c1[nH]c(C)c(C(=O)OCCn2cc(CCC[C@@H]3Cc4cc(O)ccc4C4CC[C@]5(C)[C@@H](O)CC[C@H]5C43)nn2)c1C (stereo not given in full) |  | 80% | 56.3% | 96% | 81.6% | 85.7% | 66.9% | 102% |
| CCOc1ccc(S(=O)(=O)c2ccc(C)cc2)c2c1no[n+]2[O-] |  | 91.4% | 100% | 83.1% |  | 100% | 93.6% | 56.4% |
| Cc1cc(NS(=O)(=O)c2ccccc2)c(OS(=O)(=O)c2ccccc2)cc1C |  | 122% | 107% | 93.7% | 96.1% | 106% | 107% | 109% |
| COc1cccc(-c2nc3sccn3c2-c2ccnc(NCCNS(=O)(=O)c3c(Cl)cccc3Cl)c2)c1 | 30.4% | 50.4% | 74.1% | 58.4% | 48.8% | 99.4% | 46.7% |  |
| COc1ccc(/C(C)=C(\c2ccc(Cl)cc2)c2ccc(OCCN3CCCC3)cc2)cc1F | 66.3% | 31.6% | 13.3% | 9.96% (active) | 14.3% | 18.6% | 7.85% (active) |  |
